Reference: the supplement of paper PMC9446081
± gives the standard deviation of the averaged measurements.

system: RNA polymerase; assay: relative enzymatic activity vs untreated control (fraction); higher = less inhibition; conditions: 100 µM; incubation time: 2 h at 37 C
Procedure: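 In vitro enzymatic inhibition assays (ProFoldin kits) for 12 purified essential E. coli enzymes or complexes, each treated with 218 active antibacterial compounds at 100 µM for 2 h at 37°C. Read-outs were fluorescence or absorbance (phosphate detection, dye binding), converted to activity via standard curves and expressed relative to untreated DMSO controls.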

Compound | relative enzymatic activity
CO/N=C(\C(=O)N[C@@H]1C(=O)N2C(C(=O)O)=C(C)CS[C@H]12)c1csc(N)n1 | 0.826 ± 0.098
NCC1OC(OC2C(N)CC(N)C(OC3OC(CO)C(O)C(N)C3O)C2O)C(N)CC1O (stereo unspecified) | 0.809 ± 0.04
NC(=O)N/N=C/c1ccc([N+](=O)[O-])o1 | 0.734 ± 0.088
Cc1nnc(SCC2=C(C(=O)[O-])N3C(=O)C(NC(=O)Cn4cnnn4)C3SC2)s1.[Na+] (stereo unspecified) | 0.961 ± 0.05
CCC=C(C(=O)NC1C(=O)N2C(C(=O)OCOC(=O)C(C)(C)C)=C(COC(N)=O)CSC12)c1csc(N)n1.Cl (stereo unspecified) | 0.977 ± 0.094
CC(O)C1C(=O)N2C(C(=O)O)=C(SC3CNC(C(=O)N(C)C)C3)C(C)C12 (stereo unspecified) | 1.09 ± 0.28
CN(C)C1C(O)=C(C(N)=O)C(=O)C2(O)C(O)=C3C(=O)c4c(O)cccc4C(C)(O)C3CC12.Cl (stereo unspecified) | 0.857 ± 0.014
Cc1cc(=O)c(C(=O)N[C@@H](C(=O)N[C@@H]2C(=O)N3C(C(=O)O)=C(CSc4nnnn4C)CS[C@H]23)c2ccc(O)cc2)c[nH]1 | 0.505 ± 0.5
CCN1CCN(C(=O)NC(C(=O)NC2C(=O)N3C(C(=O)O)=C(CSc4nnnn4C)CSC23)c2ccc(O)cc2)C(=O)C1=O (stereo unspecified) | 0.96 ± 0.2
Nc1nc(/C(=N/O)C(=O)N[C@@H]2C(=O)N3C(C(=O)O)=C(/C=C4\CCN([C@@H]5CCNC5)C4=O)CS[C@H]23)ns1 | 0.561 ± 0.045
CC(NCCCc1cccc(C(F)(F)F)c1)c1cccc2ccccc12.Cl (stereo unspecified) | 0.817 ± 0.077
